PubChem BioAssay AID1159580 (chemical genetic matrix, 2015)
Screen size: about 5,500 compounds; about 2,000 (36%) were called active. Inconclusive results (about 18%) are left out. No stated cut-off is given here; in the data, active means normalized growth mostly below about 0.91 (no sharp cut-off); inconclusive means no clear call, values can overlap the other calls; inactive means mostly above about 0.92. The list shows a part of the results.

Experiment: chemical genetic growth profiling, strain panel (AID 1159580);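 further: tested at 20 µM; growth read once vehicle control cultures reached saturation at 30 °C; 1 = growth at the plate median or of vehicle wells; lower values mean less growth of the strain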
Conditions: S. cerevisiae deletion strains, growth OD

Measured: normalized growth

CC(=O)Oc1ccc(Cl)c2cccnc12
active: locus YAL013W, strain DEP1, active compounds read low 0.0553 | locus YAL021C, strain ccr4, active compounds read low 0.069 | locus YAL026C, strain drs2, active compounds read low 0.0608 | locus YAL030W, strain snc1, active compounds read low 0.0564 | locus YBL061C, strain skt5, active compounds read low 0.0591 | locus YBR009C, strain hhf1, active compounds read low 0.0605 | locus YBR021W, strain FUR4, active compounds read low 0.0898 | locus YBR023C, strain chs3, active compounds read low 0.0596 | locus YBR171W, strain sec66, active compounds read low 0.0822 | locus YBR229C, strain ROT2, active compounds read low 0.0477 | locus YBR231C, strain swc5, active compounds read low 0.0648 | locus YBR279W, strain paf1, active compounds read low 0.0603 | locus YCL011C, strain gbp2, active compounds read low 0.0571 | locus YCL016C, strain dcc1, active compounds read low 0.0644 | locus YCL029C, strain bik1, active compounds read low 0.0625 | locus YCL069W, strain vba3, active compounds read low 0.0622 | locus YCR088W, strain abp1, active compounds read low 0.0643 | locus YDL005C, strain med2, active compounds read low 0.0757 | locus YDL035C, strain GPR1, active compounds read low 0.0496 | locus YDL040C, strain nat1, active compounds read low 0.0609 | locus YDL074C, strain BRE1, active compounds read low 0.0748 | locus YDL101C, strain DUN1, active compounds read low 0.0607 | locus YDL134C, strain PPH21, active compounds read low 0.0511 | locus YDL185W, strain tfp1, active compounds read low 0.0604 | locus YDL192W, strain arf1, active compounds read low 0.0619 | locus YDR001C, strain nth1, active compounds read low 0.064 | locus YDR069C, strain doa4, active compounds read low 0.0614 | locus YDR101C, strain arx1, active compounds read low 0.0604 | locus YDR137W, strain rgp1, active compounds read low 0.0888 | locus YDR150W, strain NUM1, active compounds read low 0.0581 | locus YDR159W, strain sac3, active compounds read low 0.0841 | locus YDR162C, strain NBP2, active compounds read low 0.0464 | locus YDR195W, strain ref2 0.118 | locus YDR297W, strain sur2, active compounds read low 0.0582 | locus YDR318W, strain mcm21, active compounds read low 0.064 | locus YDR334W, strain swr1, active compounds read low 0.0646 | locus YDR335W, strain msn5, active compounds read low 0.0695 | locus YDR388W, active compounds read low 0.0563 | locus YDR392W, strain spt3, active compounds read low 0.0734 | locus YDR502C, strain sam2, active compounds read low 0.0661 | locus YEL003W, strain gim4, active compounds read low 0.0532 | locus YEL037C, strain rad23, active compounds read low 0.0595 | locus YEL061C, strain CIN8 (second series), active compounds read low 0.0644 | locus YEL061C, strain CIN8, active compounds read low 0.0486 | locus YER015W, strain faa2, active compounds read low 0.0637 | locus YER016W, strain bim1, active compounds read low 0.0578 | locus YER110C, active compounds read low 0.0806 | locus YER111C, strain swi4, active compounds read low 0.076 | locus YER155C, strain BEM2 (second series), active compounds read low 0.094 | locus YER155C, strain BEM2, active compounds read low 0.0723 | locus YER167W, strain BCK2, active compounds read low 0.0497 | locus YFR010W, strain ubp6, active compounds read low 0.0687 | locus YGL078C, strain dbp3, active compounds read low 0.0682 | locus YGL086W, strain mad1, active compounds read low 0.0595 | locus YGL167C, strain pmr1, active compounds read low 0.0737 | locus YGL173C, strain kem1, active compounds read low 0.0684 | locus YGL227W, strain vid30, active compounds read low 0.0677 | locus YGL240W, strain doc1, active compounds read low 0.0722 | locus YGL248W, strain PDE1, active compounds read low 0.046 | locus YGL253W, strain hxk2, active compounds read low 0.0586 | locus YGR078C, strain PAC10, active compounds read low 0.0495 | locus YGR135W, strain pre9, active compounds read low 0.0649 | locus YGR252W, strain gcn5, active compounds read low 0.186 | locus YHR013C, strain ard1, active compounds read low 0.104 | locus YHR027C, strain rpn1, active compounds read low 0.0596 | locus YHR030C, strain SLT2, active compounds read low 0.0501 | locus YHR079C, strain IRE1 (second series), active compounds read low 0.0563 | locus YHR094C, strain hxt1, active compounds read low 0.0602 | locus YHR129C, strain ARP1, active compounds read low 0.056 | locus YHR142W, strain chs7, active compounds read low 0.0762 | locus YHR200W, strain rpn10, active compounds read low 0.0647 | locus YIL066C, strain RNR3, active compounds read low 0.0516 | locus YIL073C, strain SPO22, active compounds read low 0.118 | locus YIL125W, strain kgd1, active compounds read low 0.0601 | locus YIR030C, strain dcg1, active compounds read low 0.0565 | locus YJL092W, strain hpr5, active compounds read low 0.0615 | locus YJL095W, strain BCK1 (second series), active compounds read low 0.0566 | locus YJL095W, strain BCK1, active compounds read low 0.0546 | locus YJL115W, strain asf1, active compounds read low 0.0797 | locus YJL129C, strain trk1, active compounds read low 0.0818 | locus YJL134W, strain LCB3, active compounds read low 0.0495 | locus YJL154C, strain vps35, active compounds read low 0.0615 | locus YJL164C, strain tpk1, active compounds read low 0.0597 | locus YJL166W, strain qcr8, active compounds read low 0.0614 | locus YJL168C, strain set2, active compounds read low 0.062 | locus YJL187C, strain SWE1 (second series), active compounds read low 0.0475
